Measurements as given in PubChem BioAssay AID602261 (Sanford-Burnham Center for Chemical Genomics, 2012).
Screen size: about 360,000 compounds; about 2,400 (0.67%) were called active.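 Rule for the calls: active = compounds whose normalised, plate-corrected inhibition of enzyme fluorescence in the single-dose primary screen is 50% or more; inactive = the rest.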 The sample as a whole holds a higher share of actives than the screen did.

biological target: Fatty acid synthase (Homo sapiens) (UniProt P49327); experiment: inhibition of human FAS-TE enzyme activity – biochemical, fluorescence intensity, uHTS, primary screen (AID 602261); settings: recombinant FAS-TE, OMFH fluorogenic substrate, fluorescence endpoint; at 15 µM; active compounds read high;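 note: 0% = DMSO with enzyme and 100% = substrate without enzyme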
Sequence (P49327 whole entry, looked up): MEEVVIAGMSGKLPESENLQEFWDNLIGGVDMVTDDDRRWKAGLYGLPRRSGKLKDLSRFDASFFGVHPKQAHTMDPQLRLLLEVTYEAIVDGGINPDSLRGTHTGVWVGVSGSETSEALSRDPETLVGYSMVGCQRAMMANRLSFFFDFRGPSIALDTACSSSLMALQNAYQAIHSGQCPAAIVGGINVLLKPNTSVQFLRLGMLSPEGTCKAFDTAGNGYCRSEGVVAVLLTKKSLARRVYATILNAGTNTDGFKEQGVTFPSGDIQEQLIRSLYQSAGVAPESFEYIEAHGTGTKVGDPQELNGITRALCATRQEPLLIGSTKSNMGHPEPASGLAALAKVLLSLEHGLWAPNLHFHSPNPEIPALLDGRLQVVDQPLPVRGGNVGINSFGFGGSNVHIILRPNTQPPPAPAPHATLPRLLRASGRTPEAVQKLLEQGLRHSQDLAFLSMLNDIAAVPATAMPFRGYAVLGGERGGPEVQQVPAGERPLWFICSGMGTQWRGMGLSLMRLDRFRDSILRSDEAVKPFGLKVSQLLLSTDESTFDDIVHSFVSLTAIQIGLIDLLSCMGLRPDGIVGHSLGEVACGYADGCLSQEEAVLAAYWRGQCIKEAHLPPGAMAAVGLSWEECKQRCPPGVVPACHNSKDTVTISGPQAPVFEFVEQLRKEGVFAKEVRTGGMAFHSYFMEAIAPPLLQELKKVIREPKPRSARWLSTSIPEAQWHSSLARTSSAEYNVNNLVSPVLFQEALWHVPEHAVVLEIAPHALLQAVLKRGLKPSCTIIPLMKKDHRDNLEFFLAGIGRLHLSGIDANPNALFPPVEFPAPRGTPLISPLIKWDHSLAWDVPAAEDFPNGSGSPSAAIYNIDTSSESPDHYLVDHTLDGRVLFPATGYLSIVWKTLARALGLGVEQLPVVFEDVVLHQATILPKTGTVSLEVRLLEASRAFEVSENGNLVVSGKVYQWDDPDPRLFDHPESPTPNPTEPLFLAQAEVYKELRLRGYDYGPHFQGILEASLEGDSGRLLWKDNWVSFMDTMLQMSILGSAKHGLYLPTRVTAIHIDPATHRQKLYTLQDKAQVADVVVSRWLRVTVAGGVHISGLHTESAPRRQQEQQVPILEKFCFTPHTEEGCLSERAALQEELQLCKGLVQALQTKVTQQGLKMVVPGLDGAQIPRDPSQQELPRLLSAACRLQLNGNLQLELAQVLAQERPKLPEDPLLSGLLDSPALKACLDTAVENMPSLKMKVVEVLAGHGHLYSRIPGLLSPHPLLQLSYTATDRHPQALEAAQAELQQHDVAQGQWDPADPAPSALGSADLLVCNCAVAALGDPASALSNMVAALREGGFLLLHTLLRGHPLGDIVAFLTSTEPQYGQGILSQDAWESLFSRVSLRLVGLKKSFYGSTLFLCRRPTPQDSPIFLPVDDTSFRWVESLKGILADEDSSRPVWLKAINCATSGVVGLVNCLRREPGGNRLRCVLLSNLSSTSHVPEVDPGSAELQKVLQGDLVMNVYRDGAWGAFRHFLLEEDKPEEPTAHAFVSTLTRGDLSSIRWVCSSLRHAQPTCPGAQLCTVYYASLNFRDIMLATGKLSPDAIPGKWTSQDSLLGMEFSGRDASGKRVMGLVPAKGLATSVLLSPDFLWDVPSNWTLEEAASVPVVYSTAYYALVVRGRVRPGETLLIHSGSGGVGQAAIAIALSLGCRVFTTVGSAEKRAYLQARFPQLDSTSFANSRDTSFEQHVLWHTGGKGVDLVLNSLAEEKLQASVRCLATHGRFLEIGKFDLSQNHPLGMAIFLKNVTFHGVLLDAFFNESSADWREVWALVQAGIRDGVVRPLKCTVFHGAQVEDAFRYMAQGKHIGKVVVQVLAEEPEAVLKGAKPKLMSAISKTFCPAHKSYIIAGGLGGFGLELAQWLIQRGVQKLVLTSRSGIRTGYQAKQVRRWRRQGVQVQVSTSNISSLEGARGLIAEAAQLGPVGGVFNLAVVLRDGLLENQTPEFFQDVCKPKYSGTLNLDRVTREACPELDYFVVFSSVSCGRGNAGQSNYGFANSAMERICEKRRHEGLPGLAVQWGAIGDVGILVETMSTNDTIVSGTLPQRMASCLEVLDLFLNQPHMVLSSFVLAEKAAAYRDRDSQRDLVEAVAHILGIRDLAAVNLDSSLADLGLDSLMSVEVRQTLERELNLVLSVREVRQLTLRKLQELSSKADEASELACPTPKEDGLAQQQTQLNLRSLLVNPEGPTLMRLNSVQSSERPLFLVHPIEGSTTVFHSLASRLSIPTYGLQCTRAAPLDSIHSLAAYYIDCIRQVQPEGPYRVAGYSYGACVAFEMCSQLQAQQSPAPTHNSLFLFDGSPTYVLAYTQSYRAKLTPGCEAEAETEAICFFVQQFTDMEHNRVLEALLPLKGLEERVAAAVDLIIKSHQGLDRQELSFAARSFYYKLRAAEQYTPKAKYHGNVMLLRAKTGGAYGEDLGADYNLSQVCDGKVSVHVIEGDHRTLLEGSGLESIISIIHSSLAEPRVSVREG

**Q.** `CCOC(=O)[C@]12Cc3ccccc3[C@H]1N(C1CCCCC1)C(=O)c1cc(OC)ccc12` was tested. Which inhibition did it give?
**A.** 67.5% (active)

**Q.** With `CC(C)Oc1cccc(C(=O)C2CCCN(C3CCOCC3)C2)c1` (stereo not given) as the compound, how does the inhibition read?
**A.** -0.1% (inactive)

**Q.** `COC(=O)C1=C(c2ccc3ccccc3c2)C[C@@H]2CC[C@H]1N2C(=O)NCCO` was tested. Which inhibition did it give?
**A.** -1.8% (inactive)

**Q.** Which inhibition does the source give for `CCOc1ccc(CN(CCCl)CCCl)cc1C(=O)OC` here?
**A.** -5.1% (inactive)

**Q.** With `CN(C)CC1CCCCC1OC(=O)c1ccc(Cl)c(Cl)c1` (stereo not given) as the compound, how does the inhibition read?
**A.** -3.1% (inactive)

**Q.** `COc1ccc2c(c1O)-c1cccc3c1[C@@H](C2)N(C)CC3` was tested. Which inhibition did it give?
**A.** -2.4% (inactive)

**Q.** Which inhibition does the source give for `O=C1C2(Cl)C3(Cl)C4(Cl)C(Cl)(Cl)C5(Cl)C3(Cl)C1(Cl)C5(Cl)C24Cl` (stereo not given) here?
**A.** 72.1% (active)

**Q.** For `CC(=O)c1ccc(OC(NC(=O)Cc2ccccc2)C(Cl)(Cl)Cl)cc1` (stereo not given), which inhibition is on record?
**A.** 11.2% (inactive)

**Q.** How did the inhibition turn out when `COc1ccc(-n2nnnc2C(c2cccc3ccccc23)N2CCC(n3c(=O)[nH]c4ccccc43)CC2)cc1` (stereo not given) was run?
**A.** 87.1% (active)

**Q.** Which inhibition does the source give for `COc1cccc(C(c2nnnn2-c2ccc3c(c2)OCCO3)N2CCC3(CC2)C(=O)NCN3c2ccccc2)c1OC` (stereo not given) here?
**A.** 62% (active)

**Q.** How did the inhibition turn out when `O=C(O)CCn1cc(C=C2C(=O)NC(=S)NC2=O)c(-c2cccc(Br)c2)n1` was run?
**A.** -3.4% (inactive)

**Q.** Which inhibition does the source give for `CCOC(=O)C(O)(c1ccc(N=Cc2ccccc2O)c(C)c1)C(F)(F)F` (stereo not given) here?
**A.** -4.3% (inactive)

**Q.** How did the inhibition turn out when `CCCCCCCCCCCCn1ccc(=N)cc1` was run?
**A.** -0.8% (inactive)

**Q.** Which inhibition does the source give for `CCOC(=O)[C@]12Cc3cc(OC)ccc3[C@H]1N(C(C)C)C(=O)c1ccccc12` here?
**A.** 36.7% (inactive)

**Q.** With `O=c1[nH]c2ccccc2n1C1CCN(C(c2ccccc2)c2nnnn2Cc2ccccc2)CC1` (stereo not given) as the compound, how does the inhibition read?
**A.** 18.3% (inactive)

**Q.** For `O=C1NCN(c2ccccc2)C12CCN(C(c1cccs1)c1nnnn1C1CCCCC1)CC2` (stereo not given), which inhibition is on record?
**A.** 14.5% (inactive)

**Q.** With `Cc1ccc(-c2cc(C(=O)N3CCC4(CC3)OCCO4)no2)cc1` as the compound, how does the inhibition read?
**A.** 1.5% (inactive)

**Q.** With `O=C(NC1CCCCC1)N1Cc2cc(N3CCCCC3)ccc2-n2nncc2C1` as the compound, how does the inhibition read?
**A.** -2.8% (inactive)

**Q.** With `O=c1[nH]c2ccccc2n1C1CCN(C(c2ccnc3ccccc23)c2nnnn2Cc2ccccc2)CC1` (stereo not given) as the compound, how does the inhibition read?
**A.** 5.1% (inactive)

**Q.** With `c1cncc(CNCCc2c[nH]c3ccccc23)c1` as the compound, how does the inhibition read?
**A.** 5.2% (inactive)
